This note sets out measurements from the supplement of paper PMC12819154, “High-throughput peptide-centric local stability assay extends protein–ligand identification to membrane proteins, tissues and bacteria” (Nature Structural & Molecular Biology, 2025).

UniProt Q9NWZ3, sequence (Q9NWZ3 whole entry): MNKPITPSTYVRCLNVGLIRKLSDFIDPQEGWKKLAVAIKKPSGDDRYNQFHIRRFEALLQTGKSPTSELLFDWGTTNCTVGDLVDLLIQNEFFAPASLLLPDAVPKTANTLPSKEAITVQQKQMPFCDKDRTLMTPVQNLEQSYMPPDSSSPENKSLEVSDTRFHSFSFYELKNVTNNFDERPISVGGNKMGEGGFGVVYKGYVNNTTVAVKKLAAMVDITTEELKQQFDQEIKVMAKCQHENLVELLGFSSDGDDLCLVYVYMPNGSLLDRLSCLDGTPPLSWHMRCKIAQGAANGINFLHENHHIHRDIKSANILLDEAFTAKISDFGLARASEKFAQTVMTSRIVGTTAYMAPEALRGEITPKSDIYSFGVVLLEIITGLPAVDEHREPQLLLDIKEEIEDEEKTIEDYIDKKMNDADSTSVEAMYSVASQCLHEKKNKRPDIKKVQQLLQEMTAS
UniProt Q9BVG4, sequence (Q9BVG4 whole entry): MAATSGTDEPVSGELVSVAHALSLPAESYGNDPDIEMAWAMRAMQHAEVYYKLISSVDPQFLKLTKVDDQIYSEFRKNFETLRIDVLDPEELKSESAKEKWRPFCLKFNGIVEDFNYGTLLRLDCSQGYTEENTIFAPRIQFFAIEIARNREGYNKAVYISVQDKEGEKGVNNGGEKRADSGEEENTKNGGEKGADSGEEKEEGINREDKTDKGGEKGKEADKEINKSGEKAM
UniProt P42338, sequence (P42338 whole entry, looked up): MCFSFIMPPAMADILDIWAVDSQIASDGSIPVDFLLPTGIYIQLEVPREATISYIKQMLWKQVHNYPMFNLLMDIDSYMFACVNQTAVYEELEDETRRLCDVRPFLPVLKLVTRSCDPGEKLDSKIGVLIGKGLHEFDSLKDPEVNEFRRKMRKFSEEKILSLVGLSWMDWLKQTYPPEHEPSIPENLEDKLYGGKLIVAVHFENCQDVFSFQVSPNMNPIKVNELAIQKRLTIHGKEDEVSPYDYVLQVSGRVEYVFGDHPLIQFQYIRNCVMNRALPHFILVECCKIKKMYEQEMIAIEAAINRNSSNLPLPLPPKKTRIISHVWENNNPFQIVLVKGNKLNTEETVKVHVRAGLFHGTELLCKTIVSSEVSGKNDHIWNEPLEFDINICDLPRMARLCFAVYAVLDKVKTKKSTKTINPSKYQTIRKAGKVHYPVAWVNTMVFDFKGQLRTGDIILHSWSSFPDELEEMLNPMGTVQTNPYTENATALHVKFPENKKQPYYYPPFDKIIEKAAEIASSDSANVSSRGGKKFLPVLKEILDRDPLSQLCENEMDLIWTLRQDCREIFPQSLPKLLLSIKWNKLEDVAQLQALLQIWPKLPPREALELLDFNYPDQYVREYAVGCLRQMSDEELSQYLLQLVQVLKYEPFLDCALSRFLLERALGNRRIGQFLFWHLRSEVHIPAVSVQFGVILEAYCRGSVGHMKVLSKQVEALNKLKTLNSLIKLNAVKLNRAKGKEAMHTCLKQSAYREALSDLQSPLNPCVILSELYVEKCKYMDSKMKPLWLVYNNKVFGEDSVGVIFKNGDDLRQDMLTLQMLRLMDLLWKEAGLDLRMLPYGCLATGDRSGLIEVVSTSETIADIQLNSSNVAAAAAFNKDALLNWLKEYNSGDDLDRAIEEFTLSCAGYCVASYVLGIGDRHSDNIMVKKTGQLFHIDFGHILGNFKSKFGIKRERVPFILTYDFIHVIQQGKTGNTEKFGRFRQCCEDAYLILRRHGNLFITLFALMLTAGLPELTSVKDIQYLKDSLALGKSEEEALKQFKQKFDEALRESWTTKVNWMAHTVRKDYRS
UniProt P10398, sequence (P10398 whole entry): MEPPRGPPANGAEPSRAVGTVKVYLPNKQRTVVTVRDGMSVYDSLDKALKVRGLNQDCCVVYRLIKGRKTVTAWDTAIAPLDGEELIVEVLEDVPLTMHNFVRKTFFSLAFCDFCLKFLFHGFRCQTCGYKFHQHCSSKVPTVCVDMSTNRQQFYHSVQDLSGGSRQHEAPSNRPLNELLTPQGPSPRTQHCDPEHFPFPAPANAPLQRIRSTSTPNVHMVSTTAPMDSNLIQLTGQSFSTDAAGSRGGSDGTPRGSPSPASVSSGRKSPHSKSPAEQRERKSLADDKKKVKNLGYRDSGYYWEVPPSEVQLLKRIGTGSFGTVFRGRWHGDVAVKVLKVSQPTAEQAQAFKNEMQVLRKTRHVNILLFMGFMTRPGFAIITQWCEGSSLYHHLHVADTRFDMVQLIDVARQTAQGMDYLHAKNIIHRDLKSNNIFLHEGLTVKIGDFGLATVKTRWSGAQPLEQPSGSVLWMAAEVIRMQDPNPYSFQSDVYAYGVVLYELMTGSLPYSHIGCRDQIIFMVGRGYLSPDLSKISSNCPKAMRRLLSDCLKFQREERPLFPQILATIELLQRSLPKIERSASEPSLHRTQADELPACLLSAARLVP
UniProt Q96SB4, sequence (Q96SB4 whole entry): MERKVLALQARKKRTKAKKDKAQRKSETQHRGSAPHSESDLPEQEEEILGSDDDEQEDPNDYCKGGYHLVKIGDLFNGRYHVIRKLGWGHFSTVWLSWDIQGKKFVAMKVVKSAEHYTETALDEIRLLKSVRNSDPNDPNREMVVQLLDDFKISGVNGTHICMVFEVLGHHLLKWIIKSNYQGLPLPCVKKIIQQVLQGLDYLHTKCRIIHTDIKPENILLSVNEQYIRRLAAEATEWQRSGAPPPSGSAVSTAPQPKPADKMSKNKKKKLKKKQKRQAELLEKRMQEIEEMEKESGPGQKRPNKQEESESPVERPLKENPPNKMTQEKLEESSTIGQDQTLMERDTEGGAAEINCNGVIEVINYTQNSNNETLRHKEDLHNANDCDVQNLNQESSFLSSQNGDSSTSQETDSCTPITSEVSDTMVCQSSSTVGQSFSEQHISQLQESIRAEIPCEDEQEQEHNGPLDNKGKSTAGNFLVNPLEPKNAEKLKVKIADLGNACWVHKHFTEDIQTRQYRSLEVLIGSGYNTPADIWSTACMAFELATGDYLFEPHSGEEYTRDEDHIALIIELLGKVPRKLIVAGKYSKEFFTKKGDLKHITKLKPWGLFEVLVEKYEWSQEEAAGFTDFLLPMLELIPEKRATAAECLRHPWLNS
UniProt P45985, sequence (P45985 whole entry): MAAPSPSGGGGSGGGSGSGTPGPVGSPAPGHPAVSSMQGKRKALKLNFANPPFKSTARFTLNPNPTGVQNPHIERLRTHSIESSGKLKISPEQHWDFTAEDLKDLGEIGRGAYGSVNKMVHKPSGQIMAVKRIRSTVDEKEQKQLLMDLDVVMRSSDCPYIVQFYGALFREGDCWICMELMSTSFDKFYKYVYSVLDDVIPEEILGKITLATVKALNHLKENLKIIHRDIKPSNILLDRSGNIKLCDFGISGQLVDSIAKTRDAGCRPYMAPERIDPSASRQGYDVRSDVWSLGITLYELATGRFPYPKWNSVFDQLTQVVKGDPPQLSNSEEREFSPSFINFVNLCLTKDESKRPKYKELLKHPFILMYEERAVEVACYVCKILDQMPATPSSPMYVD

Compound in the test: CN[C@@H]1C[C@H]2O[C@@](C)([C@@H]1OC)n1c3ccccc3c3c4c(c5c6ccccc6n2c5c31)C(=O)NC4 [staurosporine]
Description: log2 fold change of tryptic peptide abundance, ligand vs vehicle (limited proteolysis) (log2 ratio); higher = more trypsin-susceptible (destabilized). The settings on record: ligand concentration: 20 uM; sample: K562 cleared lysate; digestion: 4 min, 22 C (HT-PELSA RT4min, Orbitrap Astral).
With “SRPK1 (peptide sequence: HFTEDIQTR, peptide start residue: 507) (UniProt Q96SB4)”, the log2 fold change is -1.75.
With “UniProt Q9BVG4 (peptide sequence: LISSVDPQFLK, peptide start residue: 53)” the figure was -0.658; with “ARAF (peptide sequence: IGTGSFGTVFR, peptide start residue: 316) (UniProt P10398)”, 0.439; with “SDAD1 (peptide sequence: TLYTHIVTDIK, peptide start residue: 136) (UniProt Q9NVU7)”, -0.683.
For the target “IRAK4 (peptide sequence: MGEGGFGVVYK, peptide start residue: 192) (UniProt Q9NWZ3)”, the log2 fold change was -2.25.
With “RPL18A (peptide sequence: ARAHSIQIMKVEEIAASK, peptide start residue: 119) (UniProt Q02543)” the figure was 0.524; with “UniProt P45985 (peptide sequence: DIKPSNILLDR, peptide start residue: 229)”, 0.534.
With “PIK3CB (peptide sequence: VFGEDSVGVIFK, peptide start residue: 794) (UniProt P42338)” the figure was -0.385.
